Results from ChEMBL document CHEMBL3433997, “St. Jude Leishmania screening dataset” (2016).

Key:
Type in all cases: functional
[1] = molecular target: Solute carrier family 2, facilitated glucose transporter member 1 (Homo sapiens) (UniProt P11166); assay: ST_JUDE_LEISH: Cytotoxicity at 2uM final concentration against transgenic Leishmania Mexicana promastigotes LmGLUT1 that are glucose transport deficient and complemented with the human glucose transporter GLUT1. Activity is measured by DNA content using SYBR green in vitro
[2] = molecular target: Hexose transporter 1 (Plasmodium falciparum) (UniProt O97467); assay: ST_JUDE_LEISH: Cytotoxicity at 2uM final concentration against transgenic Leishmania Mexicana promastigotes LmPfHT that are glucose transport deficient and complemented with the Plasmodium falciparum hexose transporter. Activity is measured by DNA content using SYBR green in vitro
[3] = molecular target: Glucose transporter (Leishmania mexicana) (UniProt O61059); assay: ST_JUDE_LEISH: Cytotoxicity at 2uM final concentration against transgenic Leishmania Mexicana promastigotes LmGT2 that are glucose transport deficient and complemented with the L. Mexicana glucose transporter 2. Activity is measured by DNA content using SYBR green in vitro

Sequence of Solute carrier family 2, facilitated glucose transporter member 1 (Homo sapiens) (P11166 whole entry): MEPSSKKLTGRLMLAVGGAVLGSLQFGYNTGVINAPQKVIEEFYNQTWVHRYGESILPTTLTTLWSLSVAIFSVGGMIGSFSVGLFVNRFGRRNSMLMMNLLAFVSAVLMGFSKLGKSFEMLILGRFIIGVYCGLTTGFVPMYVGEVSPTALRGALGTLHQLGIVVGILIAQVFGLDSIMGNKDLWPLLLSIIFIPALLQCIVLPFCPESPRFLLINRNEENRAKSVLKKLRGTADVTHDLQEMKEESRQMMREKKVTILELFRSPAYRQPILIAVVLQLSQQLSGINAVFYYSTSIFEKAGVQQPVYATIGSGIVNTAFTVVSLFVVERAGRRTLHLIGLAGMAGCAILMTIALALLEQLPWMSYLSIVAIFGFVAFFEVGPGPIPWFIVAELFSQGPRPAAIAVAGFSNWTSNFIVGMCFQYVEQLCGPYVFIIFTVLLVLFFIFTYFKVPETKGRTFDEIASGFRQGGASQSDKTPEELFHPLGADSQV

| Structure (SMILES) | inhibition [1] [%] | inhibition [2] [%] | inhibition [3] [%] |
| --- | --- | --- | --- |
| CC(=NNC(S)=NCCc1ccccc1)c1ccccn1 | 57.4 | 68 | 23.6 |
| CCN(CC)C(=O)c1cnc(-c2ccccc2)nc1Oc1cccc(Cl)c1 | -0.46 | 2.57 | 3 |
| Cc1ccc(Cn2cnc3cc(C(=O)Nc4ccc(-c5ccc(CN(C)C)cc5)cc4)ccc3c2=O)o1 | 5.55 | 2.88 | 3.84 |
| CCCN1CCN(c2ccc(NS(=O)(=O)c3ccc(C(=O)Nc4ccc(Cl)cc4)cc3)cc2)CC1 | 0.49 | 0.84 | -2.28 |
| NC1=NC(c2ccccc2)(c2ccccn2)C(=O)N1CCCc1ccccc1 (stereo unspecified) | 6.44 | 2.19 | 1.77 |
| Cn1c2c(c3ccccc31)CN(CCC1(c3ccc(Cl)c(Cl)c3)CN(C(=O)Cc3ccccc3)CCO1)CC2 (stereo unspecified) | 2.23 | 3.84 | -1.01 |
| COc1ccc2c(N/N=C/c3cccc([N+](=O)[O-])c3)cc(C)nc2c1 | 1.12 | 4.05 | 0.63 |
| Cc1cccc2nc(-c3ccc(-c4ccc(CN5CCC(C(N)=O)CC5)cc4)s3)[nH]c12 | 10.9 | 9.37 | 8.95 |
| COc1ccc2c(=O)c(I)c(C)[nH]c2c1 | -1.2 | -1.12 | -3.12 |
| Nc1c2c(nc3ccc(C(=O)Nc4ccc(Br)cc4)cc13)CCCC2 | 5.71 | 6.08 | 2.67 |
| COc1cc(CN2CCC(C(=O)Nc3ccc(-c4cccc(C)c4)cc3)CC2)ccc1O | 8.11 | 7.03 | 4.91 |
| CN1CCN(CCCN(Cc2csc(-c3ccc(CNCc4ccccc4)cc3)n2)C(=O)Nc2ccc3ccccc3c2)CC1 | 2.94 | 4.46 | 0.42 |
| CCCCCCN1CCN(Cc2cccc(NC(=O)c3cc4ccccc4o3)c2)CC1 | 1.59 | 1.56 | 1.59 |
| Clc1ccc(OCCC2CCN(CCCCCCN3CCCCC3)CC2)cc1Cl | 10.8 | 4.99 | 17 |
| COc1ccc(NC(=O)C2c3ccccc3C(=O)N(C3CCCC3)C2c2cccs2)cc1OC (stereo unspecified) | 2.85 | 5.65 | 0.45 |
| COc1ccc(OC)c(C=NNc2nc3ccccc3[nH]2)c1 | 5.98 | 5.18 | 3.34 |

| Structure (SMILES) | inhibition [1] [%] | inhibition [2] [%] | inhibition [3] [%] |
| --- | --- | --- | --- |
| CNCCNCc1ccc(-c2ccc(-c3nc4cc(F)ccc4[nH]3)s2)cc1 | 9.52 | 7.79 | 8.77 |
| COc1ccc2ncc(F)c([C@H](O)CN3CCC(NCc4ccc5c(c4)OCCO5)CC3)c2c1 | 4.19 | 2.23 | 1.28 |
| OC1=C2C(=Nc3ccccc3SC2c2cccs2)c2ccccc21 (stereo unspecified) | 12.2 | 10.8 | 1.64 |
| O=C(Cn1c2ccccc2c(=O)c2ccc(Cl)cc21)Nc1ccc(C(F)(F)F)cc1 | -0.52 | -1.32 | -1.59 |
| O=C(Nc1ccc(-c2nc3ccccc3[nH]2)cc1)c1ccc(S(=O)(=O)N2CCCCC2)cc1 | 3.08 | 4.17 | 0.68 |
| Cc1[nH]c(C)c(-c2ccc(Br)cc2)c(=O)c1Cl | 4.57 | 3.47 | 3.22 |
| Cc1ccc(NC(=O)c2cn(-c3ccccc3)nc2-c2ccc(F)cc2)cc1[N+](=O)[O-] | 4.38 | 3.28 | 1.86 |
| CC(C)CNCc1cccc(-c2ccc(CNc3ccc4ncccc4c3)cc2)c1 | 1.45 | 1.19 | -0.62 |
| CCCCN(CCCC)CCNC(=O)c1ccc(-c2nc3cc(Cl)ccc3[nH]2)c(OCC)c1 | 4.49 | 2.11 | 4.26 |
| c1ccc2c(NCCCCCCCCNc3ccnc4ccccc34)ccnc2c1 | -0.47 | 0.85 | 1.12 |
| O=S(=O)(c1cccc(Br)c1)N1CCCCC(c2ccc(C(F)(F)F)cc2)=N1 | 1.84 | 3.68 | 2.2 |
| CC(C)C[C@@H](/C=N/NC(N)=O)NC(=O)[C@H](CC(C)C)NC(=O)[C@H](CC(C)C)NC(=O)OCc1ccccc1 | 5.02 | 6.9 | 4.41 |
| CN(CCN1CCCC1)c1nc2cc(-n3cnc4cc(-c5ccc(Cl)cc5)sc4c3=O)ccc2[nH]1 | 0.93 | 0.75 | 1.45 |
| CCCOc1cccc(C(=O)N[C@@H](Cc2ccccc2)[C@H](O)CNCc2cccc(OC)c2)c1 | 0.22 | 0.92 | -3.25 |
| CCNC[C@@H](O)[C@H](Cc1ccccc1)NC(=O)c1cc2c3c(c1)c(CC)cn3CCS(=O)(=O)N2C | 0.67 | 0.11 | -0.02 |
| O=C(c1ccc2ccccc2n1)N1CCCc2cc(Br)ccc21 | 8.95 | 1.96 | 0.16 |
